The campaign covered roughly 120,000 compounds. About 270 (0.23%) were called active. Where a call stands in place of a potency, no number is given. About 5% were inconclusive and are not listed. The call rests on the fitted dose curve. For the sample, actives were picked, then their nearest neighbours and some compounds at random.

Our source for the Potency values is PubChem BioAssay AID1745856 (National Center for Advancing Translational Sciences (NCATS), 2022).
Potency means the concentration at half of the fitted maximal effect.

The nature of this experiment: Primary qHTS Assay for Foot and Mouth Disease Virus Antivirals against NCGC Sytravon and CBC Compound Libraries: Firefly Luciferase Signal. Further: nearly all actives have a fitted effect of over 60% in size. Conditions: FMDV antiviral cell assay; series mostly up to 57.5 µM. In general terms: In qHTS, concentration-response curves come from the screen itself.
On to `Cc1cnc(NC(=O)c2nc(C)n(-c3ccc(F)cc3)n2)s1`, for which the Potency result is “inactive”.
As for `NC(=O)Cn1nc(-c2cccc([N+](=O)[O-])c2)c2ccccc2c1=O`, the Potency result is “inactive”.
For the compound `CC1CCC(NC(=O)c2ccccc2SCC#N)CC1` (configuration not stated), the Potency result was “inactive”.
With `O=C(NCc1coc(-c2cccs2)n1)c1ccc(C(F)(F)F)cc1`, the Potency result was “inactive”.
As for `Cc1nc2cc(NC(C)C(=O)Nc3ccccc3F)ccc2o1` (configuration not stated), the Potency result is “inactive”.
For the compound `COc1ccc(-c2nc(CSCC(=O)NC3CCCCCC3)c(C)o2)cc1OC`, the Potency was 14.1 µM (active).
Take `CCN(CC)C(=O)c1sc2nc(C(C)(C)C)nc(C)c2c1C`: the Potency entry is “inactive”.
In the case of `Cc1cccc(C)c1Nc1nc(-c2ccccc2)cs1` it was “inactive”; in that of `Cc1cccc(-c2nc3cc(NC(=O)CC(C)C)ccc3o2)c1`, “inactive”.
In the case of `CCC(C)n1cc(/C=C2\NC(=O)N(CC)C2=O)c2ccccc21` (configuration not stated) it was “inactive”; in that of `Cc1nc(-c2ccc(F)cc2)sc1C(=O)N[C@H](C(=O)O)C(C)C`, “inactive”; in that of `Cc1ccccc1NC(=O)Cn1cc(C(=O)c2cccs2)c2ccccc21`, “inactive”.
As to `COc1ccc(-c2cc(C(=O)NC3CC(C)(C)NC(C)(C)C3)c3ccccc3n2)cc1OC`, the Potency result is “inactive”.
Consider `O=C(CCc1nc2ccccc2s1)NC1CCCCCC1`, for which the Potency entry is “inactive”.
Turning to `O=C(CC12CC3CC(CC(C3)C1)C2)OCC(=O)c1ccc2c(c1)OCO2`, the Potency result was “inactive”.
Regarding `O=C(Nc1ncn(Cc2ccc(Cl)cc2)n1)c1ccn(COc2ccc(F)cc2F)n1`, the Potency result is “inactive”.
As to `CC1CCC(=NNC(=S)NC2CCCCC2)CC1` (configuration not stated), the Potency entry is “inactive”.
On to `O=C(Nc1cccc(I)c1)c1ccc2c3c(cccc13)CC2`, for which the Potency result is “inactive”.
For `CCC1CCCCN1S(=O)(=O)c1ccc(NC(=O)c2cc(-c3ccc(OC)cc3)on2)cc1` (configuration not stated), the Potency result was “inactive”.
The same measure for `CC1CCCCN1C(=O)CSc1nc2ccccc2n1CCC#N` (configuration not stated): “inactive”; for `COC(=O)c1cccc(N=Cc2cc(Cl)ccc2O)c1`: “inactive”; for `COc1cc(NC(=O)Cn2c3c(c(=O)n2-c2ccccc2)Cc2cc(Cl)ccc2O3)cc(OC)c1`: “inactive”.
The same measure for `Nc1nccnc1C(=O)Nc1cccc(NC(=O)c2ccncc2)c1`: “inactive”; for `Cn1c(=O)[nH]c(=O)c2c(C(=O)O)cc(C3CC3)nc21`: “inactive”.
Take `COc1ccc(-c2noc(-c3cccc(OCC(=O)N4CCCC4)c3)n2)cc1`: the Potency entry was “inactive”.
With `CCOC(=O)CSCc1cccc(Cl)c1`, the Potency entry was “inactive”.
The same measure for `COCCCNC(=O)Cc1c(C)c2ccc(OC(C)=O)c(OC(C)=O)c2oc1=O`: “inactive”; for `Cc1cc(SCC(=O)NC(=O)NCC(C)C)nc2ccccc12`: “inactive”; for `CCOC(=O)c1cc(NCc2c(Cl)cccc2Cl)ccc1N1CCOCC1`: “inactive”.
On to `CC1CCN(C(=O)c2cccnc2-c2nc3ccccc3s2)CC1`, for which the Potency entry is “inactive”.
Turning to `CCC(CC)NC(=O)COC(=O)c1ccc(C)c(C)c1`, the Potency result was “inactive”.
For the compound `O=c1[nH]c(=O)n(CCc2ccccc2)c2nccc(-c3ccc(Cl)cc3)c12`, the Potency entry was “inactive”.
On to `CCN(CC)C(=O)Oc1ccc2c(C)c(-c3ccccc3)c(=O)oc2c1`, for which the Potency result was “inactive”.
Turning to `CC(=O)N1CCN(c2c([N+](=O)[O-])cnc3ccc(Br)cc23)CC1`, the Potency entry was “inactive”.
With `CCCCCNC(=O)N(C)Cc1ccc(C(=O)OC)cc1`, the Potency entry is “inactive”.
On to `COc1cccc(CNC(=O)COC(=O)c2c(F)cccc2F)c1`, for which the Potency result is “inactive”.
The same measure for `Cc1ccc2c(Cl)cc(Cl)c(OCC(=O)N3CCCCCC3)c2n1`: “inactive”; for `COc1ccccc1NC(=O)c1cc2ccccc2cc1OCC(N)=O`: “inactive”; for `CCOc1ccc(OCC(=O)NCCc2c[nH]c3ccccc23)cc1`: “inactive”.
`Cc1occc1-c1nnc(SCC(=O)N2c3ccccc3CC2C)o1` (configuration not stated): the Potency result was “inactive”.
For `Cc1c(Cl)cccc1N(CC(=O)Nc1c(C)n(C)n(-c2ccccc2)c1=O)S(C)(=O)=O`, the Potency result was “inactive”.
In the case of `Cc1ccc(-c2cc(-c3ccccc3)c(C#N)c(SCCS(=O)Cc3ccccc3)n2)cc1` (configuration not stated) it was “inactive”; in that of `COc1ccc(NC(=O)CSCc2cc(=O)n3cc(C)ccc3n2)cc1Cl`, “inactive”; in that of `Cc1c(Cl)cccc1NC(=O)Cn1cc(C(=O)c2cccs2)c2ccccc21`, 7.08 µM (active).
In the case of `COc1ccc(/C=C2\CCc3ccccc3C2=O)cc1Br` it was “inactive”; in that of `Cc1ccc(NC(=O)C(Sc2ccccc2)c2ccccc2)cc1C` (configuration not stated), “inactive”.
Consider `Cc1nc2ccc(C)c(C)c2s1`, for which the Potency entry is “inactive”.
Consider `Cc1cc(=O)oc2c(C)c(OCC(=O)NCCc3ccc(S(N)(=O)=O)cc3)ccc12`, for which the Potency entry is “inactive”.
As for `COc1ccc2c(C)c(CC(=O)Nc3nnc(C(C)C)s3)c(=O)oc2c1OC`, the Potency entry is “inactive”.
Regarding `COc1c(C)cccc1C(=O)Nc1cccc2ncccc12`, the Potency result is “inactive”.
For the compound `CC(C)CNC(=O)COC(=O)Cc1nn(C)c(=O)c2ccccc12`, the Potency result is “inactive”.
The same measure for `O=C(O)c1c(F)c(F)c(F)c(F)c1-c1ccccc1`: “inactive”; for `CCN(C(=O)CSc1nc(-c2ccccc2Cl)nc2cc(=O)[nH]n12)c1ccccc1`: “inactive”; for `CCCCCNC(=O)CCc1c[nH]c2ccccc12`: “inactive”.
In the case of `O=C(CN1CCN(C(=O)c2nn(Cc3ccccc3)c(=O)c3ccccc23)CC1)Nc1ccc(F)cc1` it was “inactive”.
Turning to `COc1ccc(/C(=N/OC(=O)c2cccc(F)c2)c2nccc3cc(OC)c(OC)cc23)cc1OC`, the Potency result was “inactive”.
Take `CC(C)C(C#CC(O)(c1ccccc1)c1ccccc1)N(C)C` (configuration not stated): the Potency result is “inactive”.
Take `O=C(NCc1ccc(F)cc1)c1cc(S(=O)(=O)C2CCS(=O)(=O)C2)ccc1F` (configuration not stated): the Potency entry was “inactive”.
In the case of `CCc1ccc(Nc2nc3ccccc3nc2NS(=O)(=O)c2ccc(F)cc2)cc1` it was “inactive”; in that of `CCCNC(=O)NCc1nc(-c2ccc(OC)cc2)oc1C`, “inactive”; in that of `Cc1nc2cc(NC(C)C(=O)Nc3cccc(Cl)c3Cl)ccc2o1` (configuration not stated), “inactive”.
On to `Cc1noc(C)c1CS(=O)(=O)c1ccc(Cl)cc1`, for which the Potency result was “inactive”.
On to `COc1ccccc1-c1nc(C#N)c(NCc2ccccc2)o1`, for which the Potency entry was “inactive”.
Take `COc1ccc(CN(C(=O)COc2ccc(C)cc2)c2ccccn2)cc1OC`: the Potency result was “inactive”.
For the compound `Cc1ccccc1C(C)N` (configuration not stated), the Potency result is “inactive”.
The same measure for `CC1CCn2c(nc3cc(C(=O)N4CCN(c5ccccc5)CC4)ccc32)C1` (configuration not stated): “inactive”.
In the case of `CCCn1nc(C(=O)Nc2ncc(Cc3ccc(F)cc3)s2)ccc1=O` it was 31.6 µM (active); in that of `COc1ccc(-c2csc(Nc3cccc(C)n3)n2)cc1OC`, “inactive”.
`COc1ccc(C(=O)COC(=O)Cc2c(Cl)cccc2Cl)c(OC)c1`: the Potency entry was “inactive”.
As for `CCCOc1ccc(NC(=O)COc2cccc(C)c2C)c2cccnc12`, the Potency result was “inactive”.
Turning to `Cc1ccc(C)c(COC(=O)c2ccc3c(c2)NC(=O)CS3)c1`, the Potency entry is “inactive”.
For `CCOC(=O)c1cc(NC(=O)c2ccc(-c3ccccc3)cc2)ccc1N1CCOCC1`, the Potency entry was “inactive”.
With `COc1ccc(NC(C)=O)cc1S(=O)(=O)NC(c1ccc(F)cc1)c1cccs1` (configuration not stated), the Potency result is “inactive”.
Turning to `C(=N\N=C(c1ccccc1)c1ccccc1)/c1c[nH]c2ccccc12`, the Potency entry is “inactive”.
Consider `N#Cc1ccccc1NC(=O)c1cnc2ccccc2n1`, for which the Potency result is “inactive”.
In the case of `Cc1ccc(C(=O)NC2CCSC2=O)cc1C` (configuration not stated), the Potency result was “inactive”.
The same measure for `O=C(c1cccs1)c1cn(CCOc2ccc(Cl)cc2)c2ccccc12`: “inactive”; for `COc1ccccc1Nc1cc(C(=O)NCCCN(C)C2CCCCC2)c2ccccc2n1`: 28.2 µM (active).
Regarding `C[C@H](NC(=O)C(c1ccccc1)c1ccccc1)C(=O)O`, the Potency entry was “inactive”.
With `Cc1ccsc1CNC(=O)CCc1ccc(F)c(F)c1`, the Potency entry is “inactive”.
Take `Fc1ccc(-c2ccc(CNCc3ccccc3)o2)cc1`: the Potency result was “inactive”.
For `Cn1nc(C(=O)NCCc2ccc(F)cc2)c2ccccc2c1=O`, the Potency result was “inactive”.
Regarding `CCCC(=O)Nc1cccc(-c2cc3cc(F)ccc3[nH]2)c1`, the Potency result is “inactive”.
For the compound `CCOCCn1c(NCCCOC)nc2c1c(=O)[nH]c(=O)n2C`, the Potency entry was “inactive”.
As to `COCCN(CCOC)C(=O)Cc1n[nH]c(=O)c2ccccc12`, the Potency result was “inactive”.
Turning to `CCCCN(C)C(=O)C1CCC(Cn2c(=O)c3sccc3n(Cc3ccccc3)c2=O)CC1` (configuration not stated), the Potency result was “inactive”.
For `Cc1ccc(-c2ccc(CCC(=O)O)n2NC(=O)c2ccc(F)cc2)cc1`, the Potency result is “inactive”.
For the compound `CCS(=O)(=O)N1CCc2cc(C(=O)CSc3ccc(Cl)cc3)ccc21`, the Potency entry was “inactive”.
Turning to `COc1cc(NC(=O)C2CCCN2C(=O)C23CC4CC(CC(C4)C2)C3)c(OC)cc1Cl` (configuration not stated), the Potency result is “inactive”.
In the case of `O=C(NC1CC1)C(Sc1c(Cl)cccc1Cl)c1ccccc1` (configuration not stated) it was “inactive”.
`Cc1cc(/C=C(/C#N)c2nc3ccccc3n2C)cc(C)c1O`: the Potency result is “inactive”.
Consider `O=C(CSc1nc2ncccc2c(=O)n1-c1ccccc1)NC(=O)NC1CC1`, for which the Potency result was “inactive”.
In the case of `CC(Sc1nc2ccccc2n1C)C(=O)NCc1ccc2c(c1)OCO2` (configuration not stated) it was “inactive”; in that of `O=C1CC(c2cccc(Br)c2)c2c(n3c(nc4ccccc43)[nH]c2=O)N1` (configuration not stated), “inactive”; in that of `Cc1ccc2nc(-c3ccccn3)cc(C(=O)O)c2c1`, “inactive”.
Regarding `O=S(=O)(c1ccc(Sc2nnnn2C2CCCC2)nc1)N1CCOCC1`, the Potency entry was “inactive”.
On to `Cc1nc(NC(=O)C(C)Sc2nnc(-c3ccccc3F)n2CC(C)C)sc1C` (configuration not stated), for which the Potency result is “inactive”.
Consider `Cc1cccc(N(C)C(=O)Cn2nc(Cc3cccnc3)c3ccccc3c2=O)c1`, for which the Potency result is “inactive”.
The same measure for `Cc1cccc(C)c1NC(=O)CN(C)CC(=O)NC(=O)NCc1ccccc1`: “inactive”; for `[O-]/[N+](=C\c1ccc2ccccc2n1)c1ccccc1`: “inactive”.
Consider `Clc1ccc(CN2CCN(c3ncnc4nc[nH]c34)CC2)cc1`, for which the Potency result was “inactive”.
On to `COc1nc2ccccc2nc1N1CCC(C(=O)Nc2ccccc2F)CC1`, for which the Potency entry is “inactive”.
Consider `COC(=O)c1ccc(CNC(=O)CCCNC(=O)C(C)(C)C)cc1`, for which the Potency entry was “inactive”.
On to `Cc1cccc(NC(=O)c2cc3cc(Br)ccc3oc2=O)c1`, for which the Potency result was “inactive”.
Regarding `Cc1ccc(-c2cc(C(=O)N3CCCCCC3)c3ccccc3n2)o1`, the Potency result was “inactive”.
With `CCOc1cc(/C=C2\NC(=O)NC2=O)cc(Br)c1OCc1cccc2ccccc12`, the Potency result is “inactive”.
Regarding `Cc1ccc(CCNC(=O)c2noc(C)c2Cn2nc(C)cc2C)cc1`, the Potency result is “inactive”.
